What all share (assay): NCI-60 one-dose screen, 48 h (100 = growth as untreated, 0 = no growth, -100 = all killed)
Common to all, as to details: 10 µM unless noted

Experiment [1] relates to SR leukemia.
Experiment [2] deals with RPMI-8226 leukemia.
The subject of experiment [3] is OVCAR-8 ovarian.
Experiment [4] concerns OVCAR-5 ovarian.
Experiment [5] relates to OVCAR-4 ovarian.
Experiment [6] deals with SK-OV-3 ovarian.
In experiment [7] the test system is OVCAR-3 ovarian.
Experiment [8] deals with HS 578T breast.
Experiment [9] deals with NCI/ADR-RES ovarian.
The subject of experiment [10] is T-47D breast.
The test system of experiment [11] is BT-549 breast.
In experiment [12] the test system is MDA-MB-435 melanoma.
Experiment [13] concerns SW-620 colon.
The subject of experiment [14] is MCF7 breast.
The test system of experiment [15] is HCT-116 colon.
Experiment [16] concerns HCC-2998 colon.
Experiment [17] relates to KM12 colon.

This is part of a sample that, as a whole, favours compounds with a hit. Of some 83,000 tested, about 20% had one in any assay.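 Note: values are percent growth. 100 is the growth of untreated cells, values between 100 and 0 indicate rising inhibition; between -100 and 0 indicates cell death.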 Unmarked numbers belong to inactive results. Calls of active or inactive are those of the source. Rule for the calls: active = growth percent below 10; inactive = the rest.

As to `CNC(=O)c1cc(Oc2ccc3nc(NC(=O)Nc4ccc(F)cc4F)sc3c2)ccn1`, the growth is 80.4% in [1]; 72.9% in experiment [2]; 45.1% in experiment [3]; 95.2% in [4]; 34.2% in [5]; 76.3% in experiment [6]. Moreover, the growth is 74.7% in experiment [7]; 44.5% in experiment [8]; 45.5% in experiment [9]; 56.5% in [10]; 100% in [11]; 62.5% in experiment [12]. In addition, the growth was 99.9% in experiment [13]; 66.8% in experiment [14]; 20.7% in experiment [15]; 88.1% in experiment [16]; 72.6% in experiment [17].

For `CCNCCNc1c(C)c(-c2ccc(C(F)(F)F)cc2)c(C#N)c2nc3ccccc3n12`, the growth in experiment [1] was -0.902% (active); in [2], 86.4%; in experiment [3] it was 95.3%; in [4], 104%; in [5] it was 88.2%; in experiment [6], 111%. Also, the growth in [7] is 96.4%; in experiment [8], 90.8%; in [9], 101%; in experiment [10], 82.6%; in experiment [11], 75.5%; in experiment [12] it was 65.2%. Besides, the growth in [13] was 93.6%; in experiment [14], 76.2%; in experiment [15] it was 93.4%; in experiment [16] it was 99.4%; in experiment [17] it was 97%.

With `CCCC[N+]1(C)CCN=C1Cc1ccccc1` (configuration not stated), the growth was 94.4% in experiment [1]; 75.7% in experiment [2]; 97.2% in experiment [3]; 103% in experiment [4]; 109% in experiment [5]; 109% in [6]. Also, the growth in experiment [7] is 103%; in experiment [8] it was 97.7%; in experiment [10], 101%; in experiment [11] it was 123%; in experiment [12] it was 104%; in experiment [13], 98.4%. Besides, the growth in experiment [14] was 100%; in experiment [15], 101%; in experiment [16] it was 93.7%; in experiment [17], 118%.

Turning to `CNC1=C([N+](=O)[O-])C(c2ccc(OC)cc2)C(C#N)=C(c2ccc[nH]2)O1` (configuration not stated), the growth in [1] is 98.2%; in [2], 96.2%; in [3], 99.8%; in experiment [4], 109%; in experiment [5] it was 92.8%; in experiment [6], 102%. The growth in experiment [7] was 107%; in experiment [8], 98.1%; in experiment [9], 110%; in [10] it was 100%; in [11] it was 101%; in [12], 96%. Further, the growth in [13] is 104%; in experiment [14], 86.4%; in [15] it was 99%; in experiment [16], 100%; in experiment [17], 114%.

Take `CC(=O)O[C@H]1CC[C@@]2(C)C(=CC[C@@H]3[C@@H]2CC[C@]2(C)C(Cl)=C(c4nc5ccc(Cl)cn5c4NC(C)(C)C)C[C@@H]32)C1`: the growth in experiment [1] is 93%; in experiment [2] it was 93.9%; in experiment [3], 96.9%; in experiment [4], 91.5%; in experiment [5], 90.3%; in [6], 105%. Further, the growth is 100% in [7]; 85.6% in experiment [8]; 95.4% in experiment [9]; 94.4% in [10]; 105% in [11]; 93.8% in experiment [12]. The growth was 98.3% in experiment [13]; 91.9% in [14]; 86.6% in experiment [15]; 112% in experiment [16]; 94.5% in [17].

As for `COc1cc(-c2ccc(-c3ccc(C(=N)N)s3)s2)cc(OC)c1OC`, the growth in experiment [1] was -20.7% (active); in experiment [2], -34.7% (active); in experiment [3], 13.9%; in experiment [4], 64.6%; in experiment [5], 45.1%; in [6], 85%. Besides, the growth in experiment [7] is 3.44% (active); in experiment [8], 44.1%; in experiment [9], 77.9%; in experiment [10], 39.3%; in experiment [11], 61.7%; in experiment [12] it was -34.8% (active). Also, the growth in experiment [13] is -15.5% (active); in experiment [14], -6.02% (active); in [15] it was -21.5% (active); in [16], 49.7%; in [17], 27.7%.

Take `O=C(/C=C/c1ccco1)c1ccc(Nc2ccnc3cc(Cl)ccc23)cc1`: the growth in [1] was -50.4% (active); in experiment [2] it was -34.9% (active); in [3], 81.3%; in experiment [4], 70.2%; in experiment [5], 103%; in experiment [6] it was 108%. For the same compound, the growth is 78.7% in experiment [7]; 114% in [8]; 83.7% in experiment [10]; 88.5% in experiment [11]; 92.5% in experiment [12]; 86.3% in experiment [13]. Further, the growth in [14] is 56.1%; in [15], 33.7%; in [16] it was 60.7%; in experiment [17], 80.2%.

Take `O=C1Nc2ccccc2/C1=C/c1cccn1CCCCCCn1c2ccccc2c(=O)c2ccccc21`: the growth in experiment [1] is 80.8%; in [2], 25.3%; in [3] it was 47.5%; in experiment [4], 82.2%; in [5] it was 53.8%; in [6] it was 87.2%. Also, the growth is 64.9% in [7]; 96.3% in experiment [8]; -3% (active) in experiment [10]; 63.5% in experiment [11]; 96.7% in experiment [12]; 102% in experiment [13]. Besides, the growth in [14] is 1.03% (active); in experiment [15], 70.4%; in experiment [16], 42.8%; in [17], 12.8%.

For `COc1cc(-c2c(-c3ccccc3)c[nH]c2C(=O)NCCCO)c(OC)c2c1OCO2`, the growth in experiment [1] is 93.9%; in experiment [2], 99.7%; in experiment [3] it was 100%; in [4], 99.5%; in experiment [5], 107%; in experiment [6], 96.4%. The growth in experiment [7] was 111%; in [8], 92.9%; in experiment [9] it was 106%; in experiment [10], 90.9%; in [11] it was 106%; in experiment [12], 104%. Besides, the growth in experiment [13] is 102%; in experiment [14], 110%; in [15], 106%; in experiment [16], 110%; in [17] it was 125%.

With `Nc1ccc(N)c2c1C(=O)c1cccc([N+](=O)[O-])c1C2=O`, the growth in experiment [1] is -9.26% (active); in experiment [2], 42.8%; in [3], 41.4%; in experiment [4] it was 70.2%; in [5], 60.9%; in [6], 27.6%. The growth is 58.7% in experiment [7]; 37.6% in experiment [8]; 49.4% in [9]; 38.2% in experiment [10]; 21.6% in [11]; 67.3% in experiment [12]. Moreover, the growth in experiment [13] was 51.5%; in experiment [14], 16.5%; in experiment [15] it was 19.7%; in experiment [16], -60.6% (active); in [17], 42%.

Source of the values: PubChem BioAssay (NCI).
